# Source: PubChem BioAssay AID1345082 (National Center for Advancing Translational Sciences (NCATS), 2018)
# About 4,000 (4.3%) of roughly 94,000 compounds were called active. Another 29% or so got no clear call; they are omitted. The call rests on the fitted dose curve; in most records, active means well fitted inhibition curve with a large enough effect; inconclusive means small, poorly fitted or top-dose-only effect; inactive means no such curve, though single readings can be large or run the other way. This excerpt belongs to a sample that is enriched for actives.
# Test: Cytotoxic Profiling in NIH 3T3 Cell Line of Diverse Libraries Using Quantitative High-Throughput Screening; further: nearly all actives have a fitted effect of over 55% in size
# Details: NIH 3T3 viability, CellTiter-Glo ATP luminescence, 48-72 h; series mostly up to 96.7 µM; activity change, negative = cytotoxicity: at the top concentration
# Summary of the method: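 Cytotoxicity is measured as loss of cellular ATP: NIH 3T3 cells (400/well) are exposed to compound for 48 or 72 hr at 37 °C, then CellTiter-Glo luminescence is imaged after 10 min at room temperature.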
# On the % scale 0 is the no-effect control and ±100 the full control effect; potency means the concentration at half of the fitted maximal effect.
Compound,"activity change, negative = cytotoxicity",outcome,Potency
CNC(=O)N1CCC(N2CC(OCC3CC3)C23CCCCC3)CC1 (centres undefined),-2.4% (inactive),,
COCC(=O)NC[C@@H]1C=C(C)[C@H](CC(=O)Nc2ccccn2)C[C@H]1C(C)C,-17% [at 138 µM] (inactive),,
Cc1cccc(C(=O)N2CCCN(c3nnc4ccccn34)CC2)c1,-8.72% (inactive),,
Cc1cccc(Cn2c(-c3ccc(F)cc3)nc(C)c(CCO)c2=O)c1,-20.2% (inactive),,
Cc1ccc(NS(=O)(=O)c2ccccc2)c(=O)n1CC(=O)N(C)Cc1ccccc1,-14.6% (inactive),,
Cc1ccc(CCN2C[C@]34C=C[C@H](O3)C(C(=O)N(C)Cc3nccn3C)C4C2=O)cc1 (some centres undefined),1.63% (inactive),,
O=C1NC[C@@H](CCC(=O)N2CCN(c3ccccn3)CC2)N2C[C@@H](NCc3ccccc3)C[C@@H]12,4.35% (inactive),,
CCOc1ccc(NC(=O)Cn2c(N3CCOCC3)nc(COC)cc2=O)cc1,-25% (inactive),,
CC1=C[C@@H](CNC(=O)CC2(CC(=O)O)CCCC2)[C@H](C(C)C)C[C@H]1Cc1nc2c(C)cccc2[nH]1,-4.68% (inactive),,
COc1ccccc1CNC(=O)CN1CC[C@](C)(O)[C@@H](O)C1,3.14% (inactive),,
COc1ccccc1-c1cc(-c2cn[nH]c2)c2cncn2c1,,,50.1 µM (active)
COc1ccc(-c2ccc3c(c2)C(=O)N2CCN(C(=O)CC(C)(C)C)C[C@@H]2C(=O)N3)c(OC)c1,-6.29% (inactive),,
Cc1ccnc(N2CC[C@@H]3[C@@H](CCC(=O)N3CCc3ccccn3)C2)n1,-23.3% (inactive),,
COc1cccc(NC(=O)c2cnc3n[nH]c(-c4ccc(OC)cc4C)c3n2)c1,,,50.1 µM (active)
COc1ccc(CNC(=O)NCC2Cn3cccc3CN2C)cc1 (centres undefined),1.33% (inactive),,
CN(C)c1cccc(-c2ncc3c(n2)OCCN(Cc2ccc(F)cc2F)C3=O)c1,-22.8% [at 138 µM] (inactive),,
Cc1noc(C)c1[S+](=O)([O-])N1CCCC2(CC(Cc3ccccc3)=NO2)C1 (centres undefined),,inactive,
O=C1CCN(C2CCCC2)CCOCCN1,-17.3% (inactive),,
COCCN1CCCN(C(=O)c2ccccc2Cl)c2ccccc21,-14.2% (inactive),,
CCNC(=O)O[C@@H]1CO[C@H]2[C@@H]1OC[C@@H]2NC(=S)Nc1cccc2ccccc12,,,79.4 µM (active)
Cc1ccc(-c2nnc3ccc(-c4ccoc4)nn23)nc1,,,100 µM (active)
CCOc1ccccc1C1NC(=O)N(CC(=O)Nc2ccc(C)c(C)c2)C2=C1C(=O)OC2 (centres undefined),-18.4% (inactive),,
CC(=O)NC1(C)CCN(Cc2cnc(-c3ccc4c(ccn4C)c3)s2)CC1,-27.4% [at 138 µM] (inactive),,
Cc1cnc(CCNS(=O)(=O)Cc2ccccc2F)n1Cc1ccccc1,-26.8% (inactive),,

Compound,"activity change, negative = cytotoxicity",outcome,Potency
CNC(=O)CCN(C)c1nccc(-c2ccc(C)nc2C)n1,-18.6% (inactive),,
CC1=C[C@@H](CNC2CC2)[C@H](C(C)C)C[C@H]1Cc1nnc(-c2ccc(C)cc2)o1,,,39.8 µM (active)
C=CCN(C)C(=O)C[C@@H]1c2nc(NC(=O)c3ccc(C(C)(C)C)cc3)sc2C[C@@H]2[C@](C)(CO)[C@H](O)CC[C@]21C,,,28.2 µM (active)
O=C(Nc1ccc2ncnc(N3CCCCC3)c2c1)c1ccc2c(c1)OCO2,-20.6% (inactive),,
COc1cccc(CNC(=O)c2cc(-c3ccc(Cl)nc3)nc3c2cnn3C)c1,-18.5% (inactive),,
Cn1c(=O)n(C)c2cc(S(=O)(=O)N[C@@H]3CCOC[C@H]3O)ccc21,4.94% (inactive),,
Cc1c(C(=O)N2C[C@@H](CN(C)C)C[C@H](CO)C2)n(C)c2c(C)cccc12,-19.7% (inactive),,
Cc1ccc(S(=O)(=O)Nc2ccc(C)n(CC(=O)NCc3cccc(F)c3)c2=O)cc1,0.908% (inactive),,
Cc1noc(C)c1[S+](=O)([O-])NC1CCN(Cc2cccc(-c3ccc(F)c(F)c3)c2)CC1,,,14.1 µM (active)
CCc1noc(-c2cn(C3CCN(C(=O)c4ccc(Cl)cc4)C3)nn2)n1 (centres undefined),-37.5% (inactive),,
CC[C@H]1CN(C(=O)Nc2ccccc2)CC[C@H]1CC(=O)Nc1ccccc1,-17.9% [at 174 µM] (inactive),,
O=C1CC2(CCN(C(=O)C3CCN(C(=O)c4ccccc4Cl)CC3)CC2)Oc2ccccc2N1,-8.99% (inactive),,
Cc1oc2ccn(Cc3ccccc3F)c(=O)c2c1C(=O)NCCCN1CCCCC1C (centres undefined),,,39.8 µM (active)
N[C@@H]1CC[C@H](C(=O)N2CCN(CCCOc3ccc(F)cc3)CC2)C1,-28% (inactive),,
COc1ccccc1C(=O)N1CCC2(CC1)C(=O)Nc1ccccc12,-2.43% (inactive),,
CC1CCC2(CC1)OCC(C(=O)NCc1ccc3c(c1)OCO3)N2C(=O)c1ccccc1F (centres undefined),,,20 µM (active)
CNC(=O)c1cc(C2CC2)nc2onc(C3CCN(C(=O)Cc4ccc(OC)cc4)CC3)c12,-23.1% (inactive),,
COc1ccccc1-c1cc(C(=O)NCc2ccccn2)nn2cnnc12,-25.9% (inactive),,
CC(C)NC(=O)NC1CCCN(c2ccc3nnc(C4CC4)n3n2)C1 (centres undefined),2.65% [at 138 µM] (inactive),,
Cc1nn(-c2ccc(C(C)C)cc2)c(C)c1[C@@H]1C=C[C@@H](NC(=S)NCC(C)C)C1,,,22.4 µM (active)
O=C(C1CCCC1)N1CCCCC1c1nc(C2CC2)n[nH]1 (centres undefined),,inactive,
Cc1cc(N)n(CC(=O)N[C@@H]2COCC[C@@H]2OCc2c(C)noc2C)n1,-6.92% (inactive),,
CC(=O)NC(C)c1nnc2n1CCN([S+](=O)([O-])c1ccccc1)C2 (centres undefined),-19% (inactive),,
CCn1ccc(C(=O)N2C[C@@H]3CCCN4CCC[C@@H]([C@H]34)[C@H]2CCCC(=O)Nc2ccccc2)n1,1.62% (inactive),,

Compound,"activity change, negative = cytotoxicity",outcome,Potency
COc1cc(CCC(=O)N2C[C@@H](C(N)=O)[C@H](c3n[nH]c(C)n3)C2)on1,-12.8% (inactive),,
CCCN1C(=O)Cc2ccccc2C1C(=O)NCc1cccc(OC)c1OC (centres undefined),3.13% (inactive),,
CC(C)CNC(=O)C1COC2(CCC(C)CC2)N1C(=O)c1cccc(F)c1 (centres undefined),-12% (inactive),,
CN1C(=O)CC[C@]2(C(=O)NCc3ccc4c(c3)OCO4)CCCC[C@@H]12,-2.74% (inactive),,
COc1ccc2nc3n(c2c1)[C@@H](CNC(=O)c1cnccn1)COC3,,inactive [at 138 µM],
O=C(Cn1nc(-c2ccco2)ccc1=O)NC1CCCc2c1[nH]c1c(Cl)cccc21 (centres undefined),-2.22% (inactive),,
O=[S+]([O-])(c1cccc(C(F)(F)F)c1)N1CCC2(CCN(CCc3ccccc3)c3ccccc3O2)CC1,-24.8% (inactive),,
Cc1cccc(C(=O)N2CCC(Oc3ccc(-c4noc(C(C)C)n4)cc3)C2)c1 (centres undefined),-31.8% (inactive),,
Cc1ncc2c(c1CNC(=O)c1ccccc1F)CCN(C(=O)Cc1cccc(F)c1)C2,-9.27% (inactive),,
CN(Cc1cccc(C(F)(F)F)c1)Cc1cccc(C(F)(F)F)c1,-4.01% (inactive),,
CC(C)(CC(=O)O)CC(=O)N[C@H]1CO[C@H]2[C@@H]1OC[C@@H]2n1nnnc1-c1ccccc1,,inactive [at 138 µM],
COc1ncccc1CNC[C@H]1COCc2nc3cc(C(F)(F)F)ccc3n21,,inactive [at 138 µM],
COc1cccc(CN2CCN(C(=O)c3cnc4ccccn4c3=O)CC2=O)c1,-20.9% (inactive),,
C=CCOc1cccc(-c2nnc(CCC(=O)NCc3ccccc3)c(=O)[nH]2)c1,-25% (inactive),,
O=C(NCCCc1ccccc1)C1CCc2nnc(-c3cccc(C(F)(F)F)c3)n21 (centres undefined),-28.9% (inactive),,
Cc1nc2scc(CC(=O)NC(C)C)n2c(=O)c1-c1cc(C)n(-c2cccc(Cl)c2)n1,,inactive,
COc1ccc(N2Cc3c(NCc4cccs4)ncnc3N(C)CC2=O)cc1,-18.8% (inactive),,
Cc1nc(CCNc2nccc(-c3cccnc3)n2)nc2c1CCCC2,2.97% (inactive),,
CCNC(=O)c1ccccc1-c1ccc(O)cc1,-8.82% (inactive),,
COC(=O)[C@@H]1Cc2ncn(Cc3ccc(OC)cc3)c2CN1S(C)(=O)=O,-23.8% [at 174 µM] (inactive),,
O=C(O)C[C@@H]1CCN(C(=O)Nc2ccccc2)C[C@@H]1CC1=NCCc2cc(F)ccc21,-21.7% [at 174 µM] (inactive),,
O=C1NC(=NC2CCCCC2)C2(CCN([S+](=O)([O-])c3ccccc3)C2)N1c1cccnc1 (centres undefined),3.46% (inactive),,
COc1ccc(CNC(=O)[C@H]2O[C@H](CCN3CCN(C)CC3)CC[C@@H]2O)cc1,-1.12% [at 174 µM] (inactive),,
O=C(CCC1CCCN(S(=O)(=O)c2ccc(F)cc2)C1)NC1CCS(=O)(=O)C1 (centres undefined),-23% (inactive),,

Compound,"activity change, negative = cytotoxicity",outcome,Potency
Cc1cccc(Nc2nc(N)nc(CN3CCC4(CC3)OCCCC4O)n2)c1 (centres undefined),4.24% (inactive),,
COc1ccc(CC(=O)NC2CCCc3c2[nH]c2ccccc32)cc1 (centres undefined),,,31.6 µM (active)
CC[C@H]1CN(S(C)(=O)=O)CC[C@H]1CC(=O)NCc1ccco1,,inactive [at 174 µM],
CCN1CCN(CCNC(=O)C2Cn3cccc3C(=O)N2Cc2cccnc2)CC1 (centres undefined),-3.23% (inactive),,
O=c1[nH]c(C2CCCN(Cc3ccccn3)C2)nn1-c1ccc(Cl)cc1 (centres undefined),,,3.16 µM (active)
COC(=O)CNC(=O)NC1CCN(C(=O)N2CC3CC(C2)[C@H]2CCCC(=O)N2C3)CC1 (some centres undefined),4.02% (inactive),,
CCn1ncc(N2CCCC(CC(=O)NCc3cccnc3)C2)cc1=O (centres undefined),4.64% (inactive),,
CCCOc1cc(C)c2c(c1C)C[C@H](C(C)C(=O)N1CCOCC1)CC2 (some centres undefined),-17.8% [at 174 µM] (inactive),,
O=C(NCC1CN(Cc2ccccc2)CC12CN(c1ccccc1)C2)Nc1ccccc1 (centres undefined),,,39.8 µM (active)
CC1(CCCCc2ccccc2)COc2ccc(C(=O)N3CC[S+](=O)([O-])CC3)cc2N1 (centres undefined),-27.6% (inactive),,
COc1ccc(CN2CCN3C(=O)N(c4ccccc4)C[C@H]3C2)cn1,-29.7% [at 174 µM] (inactive),,
Cc1noc(CC2CCOC3(CCN(C(=O)c4ccc(C#N)cc4)CC3)C2)n1 (centres undefined),-17.6% (inactive),,
CC(=O)NC[C@@H]1C=C(C)[C@H](CC(=O)N2CCCC2)C[C@H]1C(C)C,3.57% [at 174 µM] (inactive),,
COc1ccccc1-n1c(=O)c(C(=O)N2CCN([S+](C)(=O)[O-])CC2)nc2cccnc21,-11.7% (inactive),,
CC1=C[C@@H](CN(CC2CC2)CC2CC2)[C@H](C(C)C)C[C@H]1Cc1nc2c(C)cccc2[nH]1,,,79.4 µM (active)
Cc1nc(N2CCC(C(=O)NCc3ccc(C(C)C)cc3)CC2)cc(C(F)(F)F)n1,,,25.1 µM (active)
CC(C)c1nc(CCn2cc(-c3cncnc3)nn2)cs1,-10.5% (inactive),,
COc1ccc(-c2cccc(C(=O)N3CCN(C(=O)c4ccc(Cl)nc4)CC3)c2)nn1,-9.4% (inactive),,
O=C(Nc1cccc(Cl)c1)C1CN(c2ccccc2)C(=O)N1 (centres undefined),-11.9% [at 138 µM] (inactive),,
O=C(c1ccoc1)N1CC(Oc2ccc(-c3nc(-c4ccccc4)no3)cc2)C1,-5.84% (inactive),,
COc1ccc(-c2ccc3ncc(Nc4cc(F)cc(N5CCOCC5)c4)n3n2)cn1,-19.1% [at 138 µM] (inactive),,
CN(c1ccccc1)c1cc(=O)c2ccnc(Nc3cccc([S+](C)(=O)[O-])c3)c2o1,,,8.91 µM (active)
